Compound activity as filed in PubChem BioAssay.
Measles CPE: compounds protecting cells from measles virus cytopathic effect, primary screen, measles RdRp inhibitor project, single point, MLSMR library, absorbance; Measles virus-infected cells, CPE protection; protection (pct of control), % at 4 µM; hit rate 1.5% among 140,000; AID 841, 2007; in the data active = protection mostly above about 24%, no sharp cut-off; inactive = mostly below about 26%
CYP2C19 inhib: blockers of cytochrome P450 2C19 activity – biochemical, luminescence, ADME assay, primary screen; P33261; CYP2C19 Supersomes, luciferin-H EGE luminescence, 30 min; inhibition, % at 5 µM; hit rate 21% among 96,000; AID 778, 2007;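 active = CYP2C19 inhibition above a set limit at 5 µM in the primary screen, cut at about 50% in these data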;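 note: plate controls were negative control wells for no effect and 2.5 mM tranylcypromine positive control for full effect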
CYP2C9 activ: human CYP2C9 activators, primary screen, biochemical, luminescence; Cytochrome P450 2C9 (Homo sapiens), P11712; recombinant CYP2C9, luciferin-H conversion; stronger effect = higher value; factor 1 = untreated enzyme, 0 = blocked; activation factor at 5 µM; AID 1024, 2008; hit rate 1.4% among 96,000;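 active = activation factor of 2 or more for CYP2C9 at a 5 µM dose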;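 note: 0 = sulfaphenazole-blocked wells and 1 = vehicle-only wells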
Target sequence (P11712 whole entry, looked up): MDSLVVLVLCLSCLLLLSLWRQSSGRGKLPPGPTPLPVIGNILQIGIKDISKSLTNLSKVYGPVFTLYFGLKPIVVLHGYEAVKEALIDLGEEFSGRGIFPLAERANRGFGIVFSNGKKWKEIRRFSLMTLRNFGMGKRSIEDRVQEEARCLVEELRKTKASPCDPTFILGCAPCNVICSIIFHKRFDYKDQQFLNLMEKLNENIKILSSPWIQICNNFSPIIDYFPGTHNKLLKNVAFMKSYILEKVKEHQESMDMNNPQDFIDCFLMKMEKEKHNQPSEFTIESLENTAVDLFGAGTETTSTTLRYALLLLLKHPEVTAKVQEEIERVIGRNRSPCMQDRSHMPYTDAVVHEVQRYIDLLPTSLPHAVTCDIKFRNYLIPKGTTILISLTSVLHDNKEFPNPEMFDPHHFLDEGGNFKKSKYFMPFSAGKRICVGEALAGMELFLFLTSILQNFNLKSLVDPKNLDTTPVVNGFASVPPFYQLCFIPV
CYP2C9 inh: blockers of cytochrome P450 2C9 activity – biochemical, luminescence, ADME assay, primary screen | P11712 | CYP2C9 Supersomes, luciferin-H conversion | inhibition, % at 5 µM | hit rate 20% among 96,000 | AID 777, 2007;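 active = blocking of liver enzyme CYP2C9 beyond about 50% at 5 µM, limit read from the data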
CYP2C19 act: human CYP2C19 activators, primary screen, biochemical, luminescence | recombinant CYP2C19, luciferin-H EGE luminescence; stronger effect = higher value; 0 = fully inhibited enzyme, 1 = untreated enzyme | AID 1025, 2008 | activation factor at 5 µM | 96,000 tested, under 10 active;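 active = activation factor of at least 2 at 5 µM in the primary screen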;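 note: 0 = wells with 2.5 mM tranylcypromine and 1 = vehicle-only wells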
Numbers without * were called inactive; . = no result shown. This is a sample that favours compounds with a hit; in the whole collection about 22% have one here.

SMILES | Measles CPE | CYP2C19 inhib | CYP2C9 activ | CYP2C9 inh | CYP2C19 act
CCCC(=O)N1CCN(c2ccc(NC(=S)NC(=O)CC)cc2)CC1 | 1.9 | 51.2* | 0.6 | 35.6 | 0.5
COc1ccc(NS(=O)(=O)c2cccc(N3CC(O)=C(c4ccccc4)C3=N)c2)cc1 | 7.7 | . | . | . | .
O=C(Nc1cccc(F)c1)c1ccc2c(c1)OCO2 | 2.5 | 93.9* | 0.5 | 50.1* | 0.1
N#CSCC(=O)c1cccc2ccccc12 | 8.7 | . | . | . | .
Cn1c2c(c(=O)n(C)c1=O)C(c1ccc(Br)cc1)Nc1ccccc1O2 (configuration not stated) | 2.0 | 55.5* | 0.3 | 65.2* | 0.4
Cc1ccn2c(NCc3ccc4c(c3)OCO4)c(-c3ccc(O)cc3)nc2c1 | 9.4 | 17.9 | 0.8 | 16.9 | 0.8
Cc1c(C(=O)Nc2ccccc2)sc2nc(-c3ccccc3)cn12 | 6.3 | 70.2* | 0.2 | 76.2* | 0.3
N#CC1=C(SCC(=O)Nc2ccccc2)NC(=O)CC1c1ccc(O)cc1 (configuration not stated) | 5.7 | 70.9* | 0.7 | 33.6 | 0.3
CCOc1cccc(-c2nnc3sc(COc4ccccc4)nn23)c1 | 1.3 | -5.4 | 1 | 4.8 | 1.1
O=C(CCNS(=O)(=O)c1cccc2nsnc12)N1CCN(c2ccccn2)CC1 | 5.0 | 66.1* | 0.8 | 23.1 | 0.3
O=C(Nc1ccc(NC(=O)c2ccco2)nc1)c1cccnc1 | 23.8 | . | . | . | .
COc1cc(/C=C/C(=O)c2ccc(Cl)s2)cc(OC)c1O | 10.2 | 50.1* | 0.8 | 22.7 | 0.5
Cc1ccc2cc(CN(Cc3ccco3)S(=O)(=O)c3c(C)ccc4nsnc34)c(=O)[nH]c2c1 | 8.8 | 54.1* | 0.1 | 88.7* | 0.5
COc1cc(OC)cc(-c2nnc(SCC(=O)N3CCCC3)o2)c1 | 2.9 | 3.2 | 1.2 | -21.9 | 1
CCC1CCCCN1C(=O)Cn1c(=O)oc2ccccc21 (configuration not stated) | 12.9 | 83.3* | 0.9 | 12.3 | 0.2
COc1ccc(NC(=O)c2cc(C(C)C)on2)c(OC)c1 | 18.4 | 38.7 | 2.8* | -183.5 | 0.6
CC(C)OC(=O)CSc1nnc(-c2cnccn2)n1-c1ccc(Cl)cc1 | 18.3 | 37.1 | 0.6 | 35.5 | 0.6
CCC(=O)Nc1ccccc1Nc1cc(C#N)c(C#N)cc1[N+](=O)[O-] | . | 69.2* | 0.8 | 23.6 | 0.3
COc1cc(C2C(C(C)=O)=C(O)C(=O)N2CCc2c[nH]c3ccccc23)ccc1O (configuration not stated) | 14.4 | -2.5 | 0.4 | 63.7* | 1
CCC(=O)N1CCN(c2nc(C)nc3sc(C)c(C)c23)CC1 | 3.8 | 16.8 | 0.7 | 28.0 | 0.8
CCCOc1ccc(C(=O)CCNc2ccc(C)c(Cl)c2)cc1 | -0.4 | 60.4* | 0.8 | 20.1 | 0.4
C=CCn1c(Cc2cccs2)nnc1SCC(=O)Nc1ccc(C(=O)OCC)cc1 | 1.8 | 9.6 | 0.9 | 13.7 | 0.9
O=C(NCc1cccnc1)C(=O)NCC1OCCN1S(=O)(=O)c1ccc(F)cc1 (configuration not stated) | 3.1 | . | . | . | .
COc1ccc(/C=C(\C#N)C(=O)Nc2cc(S(=O)(=O)N3CCCCC3)ccc2N2CCCCC2)cc1 | 18.1 | . | . | . | .
CC(Sc1nnc(-c2cccnc2)n1-c1ccccc1)C(=O)NCc1ccc2c(c1)OCO2 (configuration not stated) | 8.5 | 45.8 | 0.1 | 91.0* | 0.5
SMILES | Measles CPE | CYP2C19 inhib | CYP2C9 activ | CYP2C9 inh | CYP2C19 act
Cc1cccc(NC(=O)C(=O)NCc2ccccn2)c1 | 5.0 | 21.7 | 1.1 | -6.5 | 0.8
COc1cccc(N(CC(=O)NCCSc2ccc(Cl)cc2)S(C)(=O)=O)c1 | 9.2 | 13.5 | 0.8 | 16.3 | 0.9
CCOc1ccc(Br)cc1S(=O)(=O)N1CC(C)OC(C)C1 (configuration not stated) | 4.7 | 88.2* | 1 | -2.9 | 0.1
O=C(Cn1c(C(=O)NCC2CCCO2)cc2sccc21)c1ccccc1 (configuration not stated) | 2.6 | 27.1 | 0.5 | 51.1* | 0.7
CCOC(=O)c1c(C)[nH]c(C)c1C(=O)COc1ccc(NC(=O)c2ccco2)cc1 | 4.6 | 88.0* | 0.1 | 92.8* | 0.1
Cc1ccc2cc(CCNC(=O)c3ccc(Br)o3)c(=O)[nH]c2c1 | 9.7 | 53.6* | 0.6 | 36.8 | 0.5
COC(=O)c1ccc(NC(=O)CSCc2ccccc2)cc1 | 3.4 | 25.8 | 0.6 | 38.4 | 0.7
O=C(Nc1ccccc1)c1ccc(NCc2cccnc2)c(S(=O)(=O)N2CCOCC2)c1 | 2.5 | 53.7* | 0.4 | 55.9* | 0.5
CC(C)(C)c1ccc(OCCC(=O)NC2=NCCS2)cc1 | 1.8 | 12.2 | 1.1 | -11.2 | 0.9
COc1ccc(-c2ccnc(-c3ccc(OCCCF)cc3)n2)cc1 | 6.0 | 20.0 | 0.5 | 51.2* | 0.8
CCOC(=O)c1c(NC(=O)c2cc(-c3cccc(O)c3)on2)sc(C(C)=O)c1C | 21.4 | . | . | . | .
O=c1[nH]c2cc3c(cc2cc1CN(Cc1nnnn1C1CCCC1)C1CCCC1)OCCO3 | 12.4 | -9.0 | 1.1 | -11.5 | 1.1
O=C1NC(=O)c2cc(NC(=O)C3CCCO3)ccc21 (configuration not stated) | 8.2 | 37.1 | 0.1 | 86.2* | 0.6
O=C(Nc1ccc2c(c1)OCCO2)c1cccs1 | 9.1 | . | . | . | .
CCOc1ccc(NC(=O)C(=O)N/N=C\c2ccc(CNS(=O)(=O)c3ccccc3)o2)cc1 | 5.9 | . | . | . | .
COc1ccc(C)cc1NC(=O)C(Sc1nnc(Nc2cc(C)ccc2OC)s1)c1ccccc1 (configuration not stated) | 3.5 | . | . | . | .
O=C(O)c1c2c(nc3ccc(F)cc13)CCC2 | 23.3 | . | . | . | .
Cc1cccc(N(Cc2nnc3n2CCCCC3)C(=O)Nc2ccccc2)c1 | 9.7 | 25.3 | 1 | 1.4 | 0.7
Cc1nn(-c2ccccc2)c(Cl)c1/C=N/Nc1ccc(Cl)c(C(=O)O)c1 | 19.1 | . | . | . | .
CC1=CCC(C(=O)O)(C(=O)N/N=C/c2cccs2)C(c2ccc(F)cc2)C1 (configuration not stated) | 1.9 | 7.7 | 0.3 | 67.2* | 0.9
CCCn1c(-c2cccs2)nc2nc3ccccc3nc21 | 3.5 | 13.5 | 0.5 | 46.8 | 0.9
Cc1ccc(-c2csc(N(Cc3ccccc3)C(=O)COc3ccccc3)n2)cc1 | . | 7.1 | 0.7 | 31.2 | 0.9
Cc1cc(NC(=O)c2ccco2)ccc1NC(=O)Cc1cccs1 | 18.2 | . | . | . | .
CNS(=O)(=O)c1cnccc1N1CCN(c2cccc(Cl)c2)CC1 | 12.1 | 58.3* | 0.5 | 48.3 | 0.4
Cc1ccc(-n2nc3cc(C)c(N)cc3n2)cc1 | 0.7 | -21.8 | 1 | -3.8 | 1.2
CCOC(=O)c1sc2nc(-c3ccccc3)ccc2c1N | 17.2 | . | . | . | .
Cn1cnnc1SCC(=O)OCN1C(=O)c2ccccc2C1=O | 21.5 | 4.1 | 0.9 | 11.1 | 1
O=C(CCC1N=C2c3ccccc3N=C(SCc3ccccc3Cl)N2C1=O)NCc1ccco1 (configuration not stated) | 3.7 | 28.7 | 0.4 | 59.8* | 0.7
